Screening results deposited in PubChem by National Center for Advancing Translational Sciences (NCATS).
This is a sample that favours compounds with a hit; in the whole collection about 1.4% have one here.
KCNH2 3.1 block: KCNH2 3.1 (human) potassium channel inhibition | U2OS KCNH2 3.1, thallium flux FluxOr; active compounds read low | 340,000 tested, 0.95% active | AID 720553 | activity change, % (tested at about 1.8 µM);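 active = maximum activity change below -70%; inconclusive = maximum activity change from -70% to -50%; inactive = maximum activity change above -50%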;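 also: thallium influx rate constant from kinetic fluorescence after stimulation buffer; % is scaled to controls: 0 for no effect and ±100 for the full control effect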
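Normalized rate constant (relative to positive and negative DMSO controls) derived from a 2 min kinetic fluorescence read after stimulation; U2OS cells expressing the 3.1 isoform via virus at 1.77 x 10^8 /mL.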
KCNH2 WT inh: inhibitors of human wildtype KCNH2 potassium channel | Q12809 | U2OS, BacMam KCNH2, thallium flux FluxOr; active compounds read low | activity change, % at 1.84 µM | 340,000 tested, 0.37% active;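 active = maximum activity change below -70%; inconclusive = maximum activity change between -70% and -50%; inactive = maximum activity change above -50%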; also: % is scaled to controls: 0 for no effect and ±100 for the full control effect
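U2OS cells were transduced with wild-type KCNH2 virus (2.03 x 10^8 / mL) for 4 h at room temperature, then cultured overnight at 37 C. Thallium flux was read with FluxOr dye. Rate constants were normalized to DMSO controls.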
Glioma ERSR ind: inducers of ER stress response in human glioma cells; U87-MG GRP78 promoter luciferase reporter, 16 h; Potency, µM, for the others: at the top dose activation, most hits filed as activators; 420,000 tested, 0.02% active; AID 602332; also: potency is read from the fitted curve at half-maximal effect; series mostly up to about 76 µM; % of control where 0% means no effect; nearly all actives have a fitted effect of over 35% in size
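Stably transfected U87-MG glioma cells carrying a GRP78-based luciferase sensor; 16 h compound incubation. Luminescence end-point read 10 min after Bright-Glo addition at room temperature.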
RXFP1 ag: activates the human relaxin receptor RXFP1 | HEK293T-RXFP1 cAMP TR-FRET, 30 min; response scale: percent of porcine relaxin response, buffer zero | Q9HBX9 | Potency, µM (highest dose often 57.5 µM), for the others: at the top dose activation, hits mostly activators | AID 2676 | 370,000 tested, 0.3% active; also: potency is read from the fitted curve at half-maximal effect; % is scaled to controls: 0 for no effect and ±100 for the full control effect; nearly all actives have a fitted effect of over 60% in size
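HEK293T cells stably expressing RXFP1 were pretreated with the PDE4 inhibitor Ro 20174, exposed to compounds for 30 min at 37C, lysed, and cAMP was read by TR-FRET. Data normalized to buffer (basal) and 29 nM porcine relaxin (100%).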
PTHR1 ag: PTHR1 (human) receptor agonism; Q03431; Potency, µM (highest dose often 115 µM), without a hit: at the top dose activation, usual class: activators; HEK293 GP2 PTHR1 cells, GloSensor cAMP luminescence, 1 h; 410,000 tested, 0.075% active; AID 743266; also: potency is read from the fitted curve at half-maximal effect; nearly all actives have a fitted effect of over 55% in size
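HEK-293-derived GP2 cells expressing PTHR1 and a GloSensor cAMP reporter, 3,000/well, plated overnight, given luciferin plus IBMX (each 0.5 mM as added) for 1 h at 37 °C, then compound for 1 h at 37 °C. Luminescence was read after 15 min at room temperature.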
RXFP1 antagonist: RXFP1 (human) relaxin receptor antagonism. Q9HBX9. HEK293-RXFP1, relaxin-stimulated cAMP HTRF, 30 min; active compounds read low. activity change, negative = inhibition, % at 57.5 µM. 350,000 tested, 0.59% active;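 active = activity change of -60% or lower, but not beyond a set lower limit; inconclusive = change between -60% and -40%, or beyond the set limit; inactive = change above -40%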; also: % is scaled to controls: 0 for no effect and ±100 for the full control effect
Numbers without * were called inactive; ! = a repeat was not active; [ ] = dose if it differs, or a comment. Unless noted, calls follow the shape of the dose curve; as a rule, active = well fitted curve in the direction sought with a large enough effect; inconclusive = small, poorly fitted or top-dose-only effect, or another doubt; inactive = no such curve, though single readings can be large; an effect the other way counts as inactive or inconclusive.

How did CCOC(=O)CNc1nc(Cl)nc(Nc2ccc(C)cc2)n1 do in these assays?
KCNH2 3.1 block: 1; KCNH2 WT inh: -1; Glioma ERSR ind: 3%; RXFP1 ag: 1%; PTHR1 ag: inactive; RXFP1 antagonist: -24

Results for C(=N\n1cnnc1)/c1cccs1 ?
KCNH2 3.1 block: -86*; KCNH2 WT inh: 12; Glioma ERSR ind: -3%; RXFP1 ag: 0%; PTHR1 ag: inactive; RXFP1 antagonist: -2

How did O=C1/C(=C/c2ccc(O)c(O)c2)Oc2ccccc21 do in these assays?
Glioma ERSR ind: 9%

What do the screens show for `COc1ccc(-c2n[nH]c(C(F)(F)F)c2-c2cc3ccccc3o2)c(O)c1`?
KCNH2 3.1 block: 5; KCNH2 WT inh: -12; Glioma ERSR ind: -1%; RXFP1 ag: -1%; PTHR1 ag: -32%[57.5 µM]; RXFP1 antagonist: -69*

Results for CN(C)CCNC(=O)c1cc2c(s1)-c1ccc(Cl)cc1SC2 ?
KCNH2 3.1 block: -81*; KCNH2 WT inh: -113*; Glioma ERSR ind: -13%; RXFP1 ag: 3%; PTHR1 ag: 2%; RXFP1 antagonist: -14

Results for COc1ccc(NC(=O)Cn2c(=O)n(-c3ccc(OC)cc3)c(=O)c3ccc(C(=O)NCc4ccc(C)cc4)cc32)cc1 ?
Glioma ERSR ind: 1%; RXFP1 ag: 13%; PTHR1 ag: inactive

How did CC1(C(=O)NCc2cccs2)Cc2c(-c3ccccc3)ccnc2O1 (stereo unspecified) do in these assays?
Glioma ERSR ind: -6%; PTHR1 ag: -12%

How did Cc1cc(N2CCN(S(=O)(=O)c3ccc(Cl)c(Cl)c3)CC2)c2ccccc2n1 do in these assays?
KCNH2 3.1 block: -113*; KCNH2 WT inh: inconclusive; Glioma ERSR ind: -5%; RXFP1 ag: 3%; PTHR1 ag: -35%; RXFP1 antagonist: 1

Results for Cc1[nH]c2ccccc2c1SCC(=O)N1CCN(c2ccccc2)CC1 ?
KCNH2 3.1 block: 0; KCNH2 WT inh: 4; Glioma ERSR ind: -5%; RXFP1 ag: -1%; PTHR1 ag: -47%; RXFP1 antagonist: 9

What do the screens show for `O=C(CNC(=O)/C(=C\c1ccccc1)NC(=O)c1ccc(Br)cc1)OCc1ccccc1`?
KCNH2 3.1 block: inconclusive; KCNH2 WT inh: -42; Glioma ERSR ind: -7%; RXFP1 ag: 1%; PTHR1 ag: -9%[57.5 µM]; RXFP1 antagonist: -15

Results for CCN(CC)C(=O)c1sc2c(c1C)c(=O)n(-c1ccccc1)c(=O)n2CC(=O)N(CC)c1cccc(C)c1 ?
Glioma ERSR ind: -1%; RXFP1 ag: 0%; PTHR1 ag: -2%; RXFP1 antagonist: 4

How did Oc1c(C(Nc2cccc(C(F)(F)F)c2)c2ccncc2)ccc2cccnc12 (stereo unspecified) do in these assays?
KCNH2 3.1 block: -12; KCNH2 WT inh: -1; Glioma ERSR ind: -2%; RXFP1 ag: 2%; PTHR1 ag: inactive; RXFP1 antagonist: -61*

What do the screens show for `NS(=O)(=O)c1ccc(CCNC(=O)C2CCCCC2)cc1`?
KCNH2 3.1 block: 4; KCNH2 WT inh: -3; Glioma ERSR ind: -5%; RXFP1 ag: -4%; PTHR1 ag: inactive; RXFP1 antagonist: 4

What do the screens show for `CCCCN1C(=O)C(O)(c2c(C)[nH]c3ccccc23)c2cc(Br)ccc21` (stereo unspecified)?
RXFP1 ag: 0%; PTHR1 ag: -25%; RXFP1 antagonist: -103*

How did COc1ccc2[nH]c3c(=O)n(Cc4ccc(C(=O)NCC5CCCO5)cc4)c(=S)[nH]c3c2c1 (stereo unspecified) do in these assays?
KCNH2 3.1 block: -7; KCNH2 WT inh: 6; Glioma ERSR ind: -2%; RXFP1 ag: 8%; PTHR1 ag: 3%; RXFP1 antagonist: -89*

What do the screens show for `COc1ccc(CNCC(O)(c2ccccc2)c2ccccc2)cc1`?
KCNH2 3.1 block: -5; KCNH2 WT inh: 19; Glioma ERSR ind: -3%; RXFP1 ag: -1%; PTHR1 ag: inactive; RXFP1 antagonist: -19

What do the screens show for `COC(=O)C1=C(C(=O)OC)[C@@H]2Nc3ccccc3[C@@]23C[C@@H](C(=O)OC)N(C(=O)c2ccc(Br)cc2)C3=N1`?
KCNH2 3.1 block: -114*; KCNH2 WT inh: 4; Glioma ERSR ind: -3%; RXFP1 ag: 0%; PTHR1 ag: inactive

Results for CCC(=O)Nc1ccc(NC(=O)CSc2nc3c(c(=O)n(C)c(=O)n3C)n2CC)cc1 ?
KCNH2 3.1 block: -20; KCNH2 WT inh: -2; Glioma ERSR ind: 4%; RXFP1 ag: 16µM*; PTHR1 ag: inactive; RXFP1 antagonist: 21

Results for N#CC(C#N)=C1C=CC=CN1/C(=C\c1ccco1)C(=O)c1ccccc1 ?
KCNH2 3.1 block: -18; KCNH2 WT inh: 1; Glioma ERSR ind: -14%; RXFP1 ag: -2%; PTHR1 ag: -31%; RXFP1 antagonist: -104*

How did CCOC(=O)c1c(C)c[nH]c1C do in these assays?
KCNH2 3.1 block: -85*; KCNH2 WT inh: 2; Glioma ERSR ind: 1%; RXFP1 ag: -2%; PTHR1 ag: -3%; RXFP1 antagonist: 12

How did CCC(C)NCCOCCOc1ccc(Cl)c(C)c1C (stereo unspecified) do in these assays?
KCNH2 3.1 block: -18; KCNH2 WT inh: 6; Glioma ERSR ind: -7%; RXFP1 ag: 0%; PTHR1 ag: inactive; RXFP1 antagonist: -68*

Results for CCCN1CCc2c(sc3nc(SCC)n(-c4ccccc4)c(=O)c23)C1 ?
KCNH2 3.1 block: -24; KCNH2 WT inh: 6; Glioma ERSR ind: -2%; RXFP1 ag: 5%; PTHR1 ag: inactive; RXFP1 antagonist: -9

How did O=C(N/N=C/c1cc(Cl)ccc1O)C(=O)Nc1ccccc1OC(F)(F)C(F)F do in these assays?
KCNH2 3.1 block: -36; KCNH2 WT inh: -22; Glioma ERSR ind: -7%; RXFP1 ag: 0%; PTHR1 ag: -21%; RXFP1 antagonist: -4

Results for COc1ccc(CNCC(O)(c2ccc(F)cc2)c2ccc(F)cc2)cc1 ?
KCNH2 3.1 block: -105*; KCNH2 WT inh: 8; Glioma ERSR ind: -5%; RXFP1 ag: 1%; PTHR1 ag: -6%; RXFP1 antagonist: -8

How did CCC(=O)Nc1ccc(NC(=O)CSc2nnnn2-c2ccc3c(c2)OCCO3)cc1 do in these assays?
KCNH2 3.1 block: -4; KCNH2 WT inh: 4; Glioma ERSR ind: -4%; RXFP1 ag: -2%; PTHR1 ag: -24%; RXFP1 antagonist: 4
